Laboratory results reported in PubChem BioAssay AID1159580 (chemical genetic matrix, 2015).
“And” between values parts separate entries of the source, which are not always exact repeats. Identical values can stand only once. In all, about 5,500 compounds went through this assay and about 2,000 (36%) were called active. Not shown: some 18% with an inconclusive outcome. No stated cut-off is given here; in the data, active means normalized growth mostly below about 0.91 (no sharp cut-off); inconclusive means no clear call, values can overlap the other calls; inactive means mostly above about 0.92. The list shows a part of the results.

Assay: chemical genetic growth profiling, strain panel (AID 1159580);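 further: tested at 20 µM; growth read once vehicle control cultures reached saturation at 30 °C; 1 = growth at the plate median or of vehicle wells; lower values mean less growth of the strain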
Details: S. cerevisiae deletion strains, growth OD
[1] = locus YAL040C, strain CLN3, active compounds read low
[2] = locus YCL061C, strain MRC1 (second series), active compounds read low
[3] = locus YDR363W, strain ESC2, active compounds read low
[4] = locus YER002W, strain NOP16, active compounds read low
[5] = locus YGR078C, strain PAC10, active compounds read low
[6] = locus YGR229C, strain SMI1, active compounds read low
[7] = locus YJR075W, strain HOC1, active compounds read low
[8] = locus YMR263W, strain SAP30, active compounds read low
[9] = locus YMR307W, strain GAS1, active compounds read low
[10] = locus YNL175C, strain NOP13, active compounds read low
[11] = locus YNL197C, strain WHI3, active compounds read low
[12] = locus YNL224C, strain SQS1, active compounds read low
[13] = locus YNL322C, strain KRE1, active compounds read low
[14] = locus YOR083W, strain WHI5 (second series), active compounds read low
[15] = locus YPL055C, strain LGE1, active compounds read low
[16] = locus YAL013W, strain DEP1, active compounds read low
[17] = locus YPL241C, strain CIN2, active compounds read low

Measured: normalized growth

Fc1ccc(C(OCCN2CCN(CCCc3ccccc3)CC2)c2ccc(F)cc2)cc1
inactive: [1] 1.02 | [4] 1.06 | [8] 0.997 | [10] 0.972 | [11] 1.08 | [12] 1.05 | [14] 0.903
active: [2] 0.881 | locus YDR150W, strain NUM1, active compounds read low 0.78 | [3] 0.851 | [5] 0.868 | [6] 0.0957 | [7] 0.797 | [9] 0.891 | locus YNL153C, strain GIM3, active compounds read low 0.661 | [13] 0.705 | [15] 0.583

c1ccc(CCCN2CCN(CCOC(c3ccccc3)c3ccccc3)CC2)cc1
active: [2] 0.932
inactive: [16] 0.977 | [1] 0.967 | [3] 0.941 | [4] 0.998 | [7] 0.93 | [8] 0.992 | [10] 0.996 | [11] 0.991 | [12] 1.02 | [14] 0.881 | [15] 0.95

Fc1ccc(C(OCCCc2cnc[nH]2)c2ccc(F)cc2)cc1
inactive: [1] 1.01 | [2] 1 | [3] 0.979 | [4] 1.04 | [6] 1.02 | [8] 1.01 | [10] 1.01 | [11] 1.01 | [12] 1.02 | [13] 1.03 | [14] 1.03 | [17] 1.01

CN1CCC(OC(c2ccccc2)c2ccccc2)CC1
inactive: [16] 0.98 | locus YAL021C, strain ccr4, active compounds read low 0.974 | locus YAL026C, strain drs2, active compounds read low 0.972 | locus YAL030W, strain snc1, active compounds read low 0.987 | locus YBL061C, strain skt5, active compounds read low 1 | locus YBR009C, strain hhf1, active compounds read low 0.983 | locus YBR021W, strain FUR4, active compounds read low 0.985 | locus YBR023C, strain chs3, active compounds read low 1.02 | locus YBR171W, strain sec66, active compounds read low 0.99 | locus YBR229C, strain ROT2, active compounds read low 0.977 | locus YBR231C, strain swc5, active compounds read low 0.976 | locus YBR279W, strain paf1, active compounds read low 1.01 | locus YCL011C, strain gbp2, active compounds read low 0.998 | locus YCL016C, strain dcc1, active compounds read low 1.04 | locus YCL029C, strain bik1, active compounds read low 0.995 | locus YCL061C, strain MRC1, active compounds read low 1 | locus YCL069W, strain vba3, active compounds read low 0.973 | locus YCR088W, strain abp1, active compounds read low 0.989 | locus YDL005C, strain med2, active compounds read low 0.975 | locus YDL035C, strain GPR1, active compounds read low 1.03 | locus YDL040C, strain nat1, active compounds read low 0.975 | locus YDL074C, strain BRE1, active compounds read low 0.976 | locus YDL101C, strain DUN1, active compounds read low 0.973 | locus YDL134C, strain PPH21, active compounds read low 1.02 | locus YDL185W, strain tfp1, active compounds read low 0.984 | locus YDL192W, strain arf1, active compounds read low 0.983 | locus YDR001C, strain nth1, active compounds read low 0.984 | locus YDR069C, strain doa4, active compounds read low 0.977 | locus YDR101C, strain arx1, active compounds read low 0.987 | locus YDR137W, strain rgp1, active compounds read low 1.03 | locus YDR159W, strain sac3, active compounds read low 0.969 | locus YDR162C, strain NBP2, active compounds read low 1.01 | locus YDR195W, strain ref2 0.973 | locus YDR297W, strain sur2, active compounds read low 0.988 | locus YDR318W, strain mcm21, active compounds read low 0.978 | locus YDR334W, strain swr1, active compounds read low 0.982 | locus YDR335W, strain msn5, active compounds read low 0.996 | locus YDR388W, active compounds read low 0.992 | locus YDR392W, strain spt3, active compounds read low 0.935 | locus YDR502C, strain sam2, active compounds read low 1.01 | locus YEL003W, strain gim4, active compounds read low 0.956 | locus YEL037C, strain rad23, active compounds read low 0.97 | locus YEL061C, strain CIN8 (second series), active compounds read low 0.965 | locus YEL061C, strain CIN8, active compounds read low 0.995 | locus YER015W, strain faa2, active compounds read low 0.99 | locus YER016W, strain bim1, active compounds read low 0.977 | locus YER110C, active compounds read low 0.972 | locus YER111C, strain swi4, active compounds read low 0.984 | locus YER155C, strain BEM2 (second series), active compounds read low 0.977 | locus YER155C, strain BEM2, active compounds read low 0.988 | locus YER167W, strain BCK2, active compounds read low 0.99 | locus YFR010W, strain ubp6, active compounds read low 0.963 | locus YGL078C, strain dbp3, active compounds read low 0.985 | locus YGL086W, strain mad1, active compounds read low 0.987 | locus YGL167C, strain pmr1, active compounds read low 1 | locus YGL173C, strain kem1, active compounds read low 0.994 | locus YGL227W, strain vid30, active compounds read low 0.983 | locus YGL240W, strain doc1, active compounds read low 0.982 | locus YGL248W, strain PDE1, active compounds read low 0.964 | locus YGL253W, strain hxk2, active compounds read low 0.987 | [5] 0.985 | locus YGR135W, strain pre9, active compounds read low 0.951 | locus YGR252W, strain gcn5, active compounds read low 0.925 | locus YHR013C, strain ard1, active compounds read low 0.994 | locus YHR027C, strain rpn1, active compounds read low 0.993 | locus YHR030C, strain SLT2, active compounds read low 0.998 and 0.996 | locus YHR079C, strain IRE1 (second series), active compounds read low 0.991 | locus YHR079C, strain IRE1, active compounds read low 1.02 | locus YHR094C, strain hxt1, active compounds read low 0.998 | locus YHR129C, strain ARP1, active compounds read low 0.99 | locus YHR142W, strain chs7, active compounds read low 1.01 | locus YHR200W, strain rpn10, active compounds read low 0.987 | locus YIL066C, strain RNR3, active compounds read low 1.01 | locus YIL073C, strain SPO22, active compounds read low 1.01 | locus YIL125W, strain kgd1, active compounds read low 0.994 | locus YIR030C, strain dcg1, active compounds read low 0.984 | locus YJL092W, strain hpr5, active compounds read low 0.98 | locus YJL095W, strain BCK1 (second series), active compounds read low 0.988 | locus YJL095W, strain BCK1, active compounds read low 0.961 and 1 | locus YJL115W, strain asf1, active compounds read low 0.98 | locus YJL129C, strain trk1, active compounds read low 0.984 | locus YJL134W, strain LCB3, active compounds read low 0.984 | locus YJL154C, strain vps35, active compounds read low 0.978 | locus YJL164C, strain tpk1, active compounds read low 0.987 | locus YJL166W, strain qcr8, active compounds read low 1.01 | locus YJL168C, strain set2, active compounds read low 0.988 | locus YJL187C, strain SWE1 (second series), active compounds read low 0.972 | locus YJL187C, strain SWE1, active compounds read low 0.983 | locus YJR043C, strain POL32, active compounds read low 1.03 | locus YJR066W, strain TOR1, active compounds read low 0.973 | locus YKL009W, strain mrt4, active compounds read low 0.974 | locus YKL068W, active compounds read low 0.983 | locus YKL085W, strain MDH1 (second series), active compounds read low 1 | locus YKL085W, strain MDH1, active compounds read low 1 | locus YKL160W, strain elf1, active compounds read low 1.03 | locus YKR001C, strain vps1, active compounds read low 0.996 | locus YKR026C, strain gcn3, active compounds read low 0.989 | locus YKR091W, strain srl3, active compounds read low 0.991 | locus YLL001W, strain dnm1, active compounds read low 1.01 | locus YLL026W, active compounds read low 0.991 | locus YLL041C, strain sdh2, active compounds read low 0.985 | locus YLR027C, strain aat2, active compounds read low 0.995 | locus YLR039C, strain RIC1, active compounds read low 1.15 | locus YLR058C, strain SHM2, active compounds read low 0.992 | locus YLR102C, strain apc9, active compounds read low 0.999 | locus YLR113W, strain HOG1, active compounds read low 1.01 | locus YLR221C, strain rsa3, active compounds read low 1.04 | locus YLR258W, strain gsy2, active compounds read low 1.01 | locus YLR262C, strain YPT6 (second series), active compounds read low 1.03 | locus YLR262C, strain YPT6, active compounds read low 1.09 | locus YLR268W, strain sec22, active compounds read low 0.992 | locus YLR320W, strain mms22, active compounds read low 1.05 | locus YLR330W, strain CHS5, active compounds read low 0.987 | locus YLR342W, strain FKS1 (second series), active compounds read low 1.01 | locus YLR342W, strain FKS1, active compounds read low 0.989 | locus YLR357W, strain rsc2, active compounds read low 0.96 | locus YLR370C, strain arc18, active compounds read low 1.01 | locus YLR371W, strain rom2, active compounds read low 1 | locus YLR384C, strain iki3, active compounds read low 0.994 | locus YLR418C, strain cdc73, active compounds read low 0.956 | locus YML016C, strain PPZ1, active compounds read low 0.983 | locus YML032C, strain rad52, active compounds read low 1.02 | locus YML120C, strain ndi1, active compounds read low 1.01 | locus YML124C, strain tub3, active compounds read low 1.02 | locus YMR058W, strain fet3, active compounds read low 0.978 | locus YMR078C, strain ctf18, active compounds read low 0.98 | locus YMR125W, strain sto1, active compounds read low 0.961 | locus YMR129W, active compounds read low 0.977 | locus YMR205C, strain PFK2, active compounds read low 1.03 | locus YMR223W, strain ubp8, active compounds read low 0.968 | locus YMR231W, strain pep5, active compounds read low 0.996 | [8] 0.971 | [9] 1.14 | locus YNL067W, strain RPL9B, active compounds read low 0.974 | locus YNL071W, strain lat1, active compounds read low 0.983 | locus YNL183C, strain NPR1, active compounds read low 0.964 | locus YNL209W, strain ssb2, active compounds read low 0.988 | locus YNL233W, strain BNI4, active compounds read low 0.975 | locus YNL248C, strain rpa49, active compounds read low 0.98 | locus YNL250W, strain rad50, active compounds read low 0.969 | locus YNL271C, strain bni1, active compounds read low 0.984 | locus YNL298W, strain CLA4, active compounds read low 0.985 | locus YNL307C, strain MCK1, active compounds read low 0.992 | locus YNL322C, strain KRE1 (second series), active compounds read low 1.01 | [13] 1.01 | locus YNR049C, strain mso1, active compounds read low 0.989 | locus YNR052C, strain pop2, active compounds read low 0.984 | locus YOL006C, strain TOP1, active compounds read low 0.946 | locus YOL012C, strain htz1 0.957 | locus YOL147C, strain pex11, active compounds read low 0.986 | locus YOR001W, strain rrp6, active compounds read low 0.937 | locus YOR061W, strain CKA2, active compounds read low 1 | locus YOR069W, strain VPS5, active compounds read low 0.992 | locus YOR070C, strain gyp1, active compounds read low 0.998 | locus YOR080W, strain dia2, active compounds read low 1 | locus YOR083W, strain WHI5, active compounds read low 1.04 | locus YOR106W, strain vam3, active compounds read low 1.03 | locus YOR136W, strain idh2, active compounds read low 0.983 | locus YOR144C, strain elg1, active compounds read low 0.983 | locus YOR184W, strain ser1, active compounds read low 1.01 | locus YOR231W, strain MKK1, active compounds read low 1.01 | locus YOR265W, strain rbl2, active compounds read low 1.01 | locus YOR270C, strain vph1, active compounds read low 0.999 | locus YOR290C, strain snf2, active compounds read low 0.93 | locus YOR316C, strain cot1, active compounds read low 0.985 | locus YPL051W, strain arl3, active compounds read low 1.02 | [15] 0.994 | locus YPL078C, strain atp4, active compounds read low 1.02 | locus YPL106C, strain sse1, active compounds read low 0.985 | locus YPL240C, strain hsp82, active compounds read low 1.01 | [17] 0.991 | locus YPL256C, strain CLN2, active compounds read low 1.02 | locus YPR119W, strain clb2, active compounds read low 0.986 | locus YPR141C, strain kar3, active compounds read low 0.965 | locus YPR163C, strain tif3, active compounds read low 0.987 | locus YPR167C, strain met16, active compounds read low 0.99 | strain wtn01, active compounds read low 0.974
